Results on 40 compounds are retold here after PubChem BioAssay (Tox21).

Inconclusive results are not listed. The source made the active and inactive calls. Calls come from the whole dose curve; as a rule, active = well fitted cell-killing curve with a large enough effect in the repeat runs; inconclusive = weak or mixed curves; inactive = flat fitted curve, though single readings scatter.
% is set by controls: 0 for no effect and ±100 for the full control effect.

The nature of the test: qHTS RealTime-Glo MT Cell Viability Assay in HepG2 cells - 24 hour (AID 1224867). Note: nearly all actives have a fitted effect of over 50% in size. The following applies: RealTime-Glo luminescence; series mostly up to 76.8 µM. The source says: U.S. Tox21 Program National Center for Advancing Translational Sciences [NCATS] NIH Chemical Genomics Center [NCGC] U.S. Environmental Protection Agency [EPA] National Institutes of Environmental Health Sciences [NIEHS] National Toxicology Program [NTP] U.S. Food and Drug Administration [FDA] Tox21 Assay Overview: Measure of cell viability is critical in the cell-base assay. Analysis of cell viability is necessary for the characterization of cell responses to cytotoxic drugs and environmental stress. A RealTime-Glo MT Cell Viability Assay to monitor cell viability in real time of continues cell culture during 40 hours of compound treatment was used to screen Tox21 10K library compounds in HepG2 cells. The RealTime-Glo MT Cell Viability Assay is a nonlytic, homogeneous, bioluminescent method to measure cell viability in real time using a simple, plate-based method. The assay involves adding NanoLuc luciferase and a cell-permeant prosubstrate to cells in culture. Viable cells reduce the proprietary prosubstrate to generate a substrate for NanoLuc luciferase. This substrate diffuses from cells into the surrounding culture medium, where it is rapidly used by the NanoLuc Enzyme to produce a luminescent signal. The signal correlates with the number of viable cells, making the assay well suited for cytotoxicity studies.
Tox21 Assay Protocol Summary: The mixture of HepG2 cell suspension and reagents were dispensed at 600cells/6 ul/well in 1536-well tissue culture treated black solid bottom plates using a Multidrop dispenser. After the assay plates were incubated at a 37 C/5% CO2 incubator for 5 hours, 23 nL of compounds dissolved in DMSO, positive and negative controls was transferred to the assay plate by a pintool work station. The plates were incubated at 37 C for 40 hours. The luminescence intensity were measured at 0h, 8h, 16h, 24h, 32h and 40h time points using ViewLux plate reader during compound treatment.
For orientation: qHTS replaces the single test concentration by a dilution series.
In the case of `NC(=O)c1ccccc1C(N)=O`, the outcome was inactive.

Take `CCC1=C(C)CN(C(=O)NCCc2ccc(S(=O)(=O)NC(=O)NC3CCC(C)CC3)cc2)C1=O` (stereo not given): the compound was classed as inactive.

`O=C1OC(=O)C2CC=CCC12` (stereo not given): the outcome was inactive.

Turning to `O=C(O)CCc1nc2ccccc2[nH]1`, the outcome was inactive.

For `O=C1c2ccccc2C(=O)C1c1ccc2cc(S(=O)(=O)O)cc(S(=O)(=O)O)c2n1`, the compound was called inactive.

Regarding `FC1(F)C(F)(F)C(F)(F)C2(F)C(F)(C1(F)F)C(F)(F)C(F)(F)C1(F)C(F)(F)C(F)(F)C(F)(F)C(F)(F)C12F` (stereo not given), the compound was called inactive.

For the compound `COc1ccc(CN(CCN(C)C)c2ncccn2)cc1`, the call was inactive.

With `CCCCCCCCCCCCSC#N`, the compound was called inactive.

For `CC(C)(O)C(=O)O`, the compound was called inactive.

For the compound `Cc1cc(N)n(-c2ccccc2)n1`, the call was inactive.

`CCCCCCOC(=O)c1ccccc1`: the call was inactive.

For `O=c1[nH]nc(-c2ccc([N+](=O)[O-])o2)o1`, the call was inactive.

For `O=C(NC1CCN(CCc2c[nH]c3ccccc23)CC1)c1ccccc1`, the compound was classed as inactive.

For `Nc1ccc(C(=O)Oc2ccccc2)c(O)c1`, the result was inactive.

Regarding `CCCCCCCCS`, the result was inactive.

For `CCC(=O)O[C@@H]1C[C@H]2CC[C@]1(C)C2(C)C`, the result was inactive.

Consider `CCC[Si](OC)(OC)OC`, for which the compound was classed as inactive.

On to `O=C(O)c1cccnc1Nc1cccc(C(F)(F)F)c1`, for which the result was inactive.

With `COc1ccc(C(=O)Nc2ccccc2)cc1[N+](=O)[O-]`, the call was inactive.

`O=C(c1ccc(Cl)cc1)c1ccc(Cl)cc1`: the compound was classed as inactive.

In the case of `COc1ccnc2c1CCCCC2S(=O)c1nc2ccccc2[nH]1` (stereo not given), the compound was called inactive.

`O=C(O)c1ccc2cc(O)ccc2c1`: the compound was classed as inactive.

With `COC(=O)c1cc(Cl)ccc1[N+](=O)[O-]`, the call was inactive.

Consider `CS(C)=O`, for which the outcome was inactive.

Take `O=C(O)c1cc(C(=O)O)c(C(=O)O)cc1C(=O)O`: the call was inactive.

`CCCC(=O)OCc1ccccc1`: the compound was classed as inactive.

`O=C(Nc1ccc2c(c1)Cc1ccccc1-2)C(F)(F)F`: the compound was called inactive.

In the case of `Cc1ccc2c(Cl)cc(Cl)c(O)c2n1`, the compound was classed as inactive.

With `CCCCCCCCCCCCCCCCCCCl`, the activity change, negative = cytotoxicity was 1.13% [at 6.97 µM] (inactive).

Regarding `Cc1cccc(C)c1NC(=O)CN1CCCC1`, the result was inactive.

In the case of `O=C1CCCN1CCO`, the compound was called inactive.

As to `Cc1cc(SC2=C(O)C[C@@](CCc3ccc(N)cc3)(C(C)C)OC2=O)c(C(C)(C)C)cc1CO`, the compound was classed as inactive.

With `NC(=O)c1ccccc1`, the outcome was inactive.

As for `COc1cc(C)c(Cc2cnc(N)nc2N)cc1OC`, the result was inactive.

Turning to `CC(C)Cc1nccs1`, the call was inactive.

Turning to `COc1ccc(C(=O)c2ccc(C)cc2)c(O)c1`, the result was inactive.

`CCCCCCC/C=C/C=O`: the outcome was inactive.

For the compound `C=CC(C)CCC=C(C)C` (stereo not given), the compound was called inactive.

As for `CCCCC(CC)COCCC#N` (stereo not given), the compound was called inactive.

As for `Clc1nc2ccccc2nc1Cl`, the outcome was inactive.
